This is part of a sample that, as a whole, favours compounds with a hit. Of some 83,000 tested, about 20% had one in any assay.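 For each line, cells grew in 96-well plates with the test compound present at a single concentration for 48 hours.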 Active and inactive are the calls of the source. Rule for the calls: active = growth percent below 10; inactive = the rest.
Assays:
Assay in all cases: NCI-60 one-dose screen, 48 h (100 = growth as untreated, 0 = no growth, -100 = all killed)
Settings in all cases: 10 µM unless noted
NCI-H23 lung = tested on: NCI-H23 lung
NCI-H226 lung = tested on: NCI-H226 lung
NCI-H322M lung = tested on: NCI-H322M lung
HOP-62 NSCLC = tested on: HOP-62 NSCLC
NCI-H460 lung = tested on: NCI-H460 lung
HOP-92 NSCLC = tested on: HOP-92 NSCLC
NCI-H522 lung = tested on: NCI-H522 lung
A549/ATCC NSCLC = tested on: A549/ATCC NSCLC
786-0 renal = tested on: 786-0 renal
COLO 205 colon = tested on: COLO 205 colon
DU-145 prostate = tested on: DU-145 prostate
K-562 leukemia = tested on: K-562 leukemia
MALME-3M melanoma = tested on: MALME-3M melanoma
MDA-MB-231 breast = tested on: MDA-MB-231 breast
RXF 393 renal = tested on: RXF 393 renal
SF-268 CNS = tested on: SF-268 CNS
SF-295 CNS = tested on: SF-295 CNS
SF-539 CNS = tested on: SF-539 CNS
UACC-257 melanoma = tested on: UACC-257 melanoma
M14 melanoma = tested on: M14 melanoma

Measured: growth

N#C/C(=C/c1ccc([N+](=O)[O-])cc1)n1nnc2cc(F)c(F)cc21
inactive: NCI-H23 lung 93.8% | NCI-H226 lung 102% | NCI-H322M lung 98.4% | HOP-62 NSCLC 96.6% | NCI-H460 lung 33.1% | HOP-92 NSCLC 99.6% | NCI-H522 lung 62.6% | A549/ATCC NSCLC 87.6% | 786-0 renal 42.1% | COLO 205 colon 77.4% | DU-145 prostate 54.2% | K-562 leukemia 13.9% | MALME-3M melanoma 74.8% | MDA-MB-231 breast 84.7% | RXF 393 renal 83.3% | SF-268 CNS 90.5% | SF-295 CNS 91.4% | SF-539 CNS 20.7% | UACC-257 melanoma 65.5% | M14 melanoma 70.1%

Cc1nn(-c2ccccc2)c(Oc2ccccn2)c1-c1nc2ccccc2s1
inactive: NCI-H23 lung 87.7% | NCI-H226 lung 93.8% | NCI-H322M lung 93.3% | HOP-62 NSCLC 112% | NCI-H460 lung 106% | HOP-92 NSCLC 80.9% | NCI-H522 lung 82.2% | A549/ATCC NSCLC 92.9% | 786-0 renal 104% | COLO 205 colon 110% | DU-145 prostate 98.6% | K-562 leukemia 90.7% | MALME-3M melanoma 103% | MDA-MB-231 breast 124% | RXF 393 renal 86.1% | SF-268 CNS 92.9% | SF-295 CNS 115% | SF-539 CNS 108% | UACC-257 melanoma 98% | M14 melanoma 108%

Cc1ccc(/C=C2\CN(C(=O)OC(C)(C)C)C/C(=C\c3ccc(C)cc3)C2=O)cc1
inactive: NCI-H23 lung 56.6% | NCI-H226 lung 84.9% | NCI-H322M lung 98.7% | HOP-62 NSCLC 94.9% | NCI-H460 lung 53% | HOP-92 NSCLC 84.1% | NCI-H522 lung 58.4% | A549/ATCC NSCLC 81.5% | 786-0 renal 56.5% | COLO 205 colon 51.6% | DU-145 prostate 38.7% | MALME-3M melanoma 83.5% | MDA-MB-231 breast 88.3% | RXF 393 renal 99.4% | SF-268 CNS 49.1% | SF-295 CNS 89.9% | SF-539 CNS 90.4% | UACC-257 melanoma 79.4% | M14 melanoma 43%
active: K-562 leukemia 3.47%

O=C1/C(=C/c2ccc(Cl)cc2)COc2ccc(O)cc21
active: K-562 leukemia 2.41%
inactive: NCI-H23 lung 90.9% | NCI-H226 lung 98.8% | NCI-H322M lung 94.8% | HOP-62 NSCLC 102% | NCI-H460 lung 102% | HOP-92 NSCLC 95.9% | NCI-H522 lung 13.9% | A549/ATCC NSCLC 89% | 786-0 renal 64.2% | COLO 205 colon 78.2% | DU-145 prostate 89.7% | MALME-3M melanoma 94.9% | MDA-MB-231 breast 86% | RXF 393 renal 97.9% | SF-268 CNS 79.3% | SF-295 CNS 101% | SF-539 CNS 88.1% | UACC-257 melanoma 104% | M14 melanoma 86%

COc1cc(-c2nc3cc(Cl)c(Cl)cc3[nH]2)ccc1OCC(=O)N=Nc1c(O)[nH]c2ccc([N+](=O)[O-])cc12
inactive: NCI-H23 lung 84.3% | NCI-H226 lung 92.9% | NCI-H322M lung 112% | HOP-62 NSCLC 88.7% | NCI-H460 lung 102% | HOP-92 NSCLC 84.2% | NCI-H522 lung 89.6% | A549/ATCC NSCLC 114% | 786-0 renal 92.1% | COLO 205 colon 78.5% | DU-145 prostate 105% | K-562 leukemia 46.1% | MALME-3M melanoma 77.4% | MDA-MB-231 breast 71.9% | RXF 393 renal 101% | SF-268 CNS 81.4% | SF-295 CNS 101% | SF-539 CNS 81.7% | UACC-257 melanoma 106% | M14 melanoma 80.8%

COc1cc(-c2nc(SCCC(C)C)nc(Nc3ccccc3Cl)c2C#N)cc(OC)c1OC
inactive: NCI-H23 lung 101% | NCI-H226 lung 102% | NCI-H322M lung 100% | HOP-62 NSCLC 110% | NCI-H460 lung 97.7% | HOP-92 NSCLC 91% | NCI-H522 lung 84.5% | A549/ATCC NSCLC 92.1% | 786-0 renal 92.4% | COLO 205 colon 109% | DU-145 prostate 97.7% | K-562 leukemia 95.1% | MALME-3M melanoma 105% | MDA-MB-231 breast 81.5% | RXF 393 renal 117% | SF-268 CNS 85.7% | SF-295 CNS 100% | SF-539 CNS 95.6% | UACC-257 melanoma 127% | M14 melanoma 96.6%

O=C(Cn1c(=O)sc2ccccc21)NNS(=O)(=O)c1ccccc1[N+](=O)[O-]
inactive: NCI-H23 lung 98.6% | NCI-H226 lung 101% | NCI-H322M lung 104% | HOP-62 NSCLC 108% | NCI-H460 lung 108% | HOP-92 NSCLC 104% | NCI-H522 lung 88.5% | A549/ATCC NSCLC 103% | 786-0 renal 104% | COLO 205 colon 110% | DU-145 prostate 105% | K-562 leukemia 98.9% | MALME-3M melanoma 99.9% | MDA-MB-231 breast 104% | RXF 393 renal 119% | SF-268 CNS 97% | SF-295 CNS 103% | SF-539 CNS 99% | UACC-257 melanoma 99.7% | M14 melanoma 99.4%

O=C(NNC(=O)c1ccc(-n2cc(-c3ccccc3)nn2)cc1)Nc1ccccc1
inactive: NCI-H23 lung 97.6% | NCI-H226 lung 99.6% | NCI-H322M lung 108% | HOP-62 NSCLC 94.8% | NCI-H460 lung 109% | HOP-92 NSCLC 98.8% | NCI-H522 lung 108% | A549/ATCC NSCLC 102% | 786-0 renal 104% | COLO 205 colon 111% | DU-145 prostate 106% | K-562 leukemia 105% | MALME-3M melanoma 113% | MDA-MB-231 breast 108% | RXF 393 renal 103% | SF-268 CNS 90.2% | SF-295 CNS 101% | SF-539 CNS 96% | UACC-257 melanoma 103% | M14 melanoma 97.6%

O=C(c1ccccc1)C1C(=O)N2C(=S)N(c3ccccc3)C(=O)C2C1c1ccc(Cl)cc1 (stereo not given)
inactive: NCI-H23 lung 88.2% | NCI-H226 lung 74.5% | NCI-H322M lung 94.6% | HOP-62 NSCLC 93.4% | NCI-H460 lung 86.8% | HOP-92 NSCLC 91.3% | NCI-H522 lung 94% | A549/ATCC NSCLC 101% | 786-0 renal 100% | COLO 205 colon 112% | DU-145 prostate 109% | K-562 leukemia 99.1% | MALME-3M melanoma 88.1% | MDA-MB-231 breast 90.4% | RXF 393 renal 90.4% | SF-268 CNS 97.5% | SF-295 CNS 94.2% | SF-539 CNS 98% | UACC-257 melanoma 101% | M14 melanoma 96.3%

O=C(CSc1nc2sc3c(c2c(=O)n1-c1ccccc1)CCCCC3)N/N=C/c1ccc(F)cc1
inactive: NCI-H23 lung 37.7% | NCI-H226 lung 86.9% | NCI-H322M lung 67.5% | HOP-62 NSCLC 19.9% | HOP-92 NSCLC 82.6% | NCI-H522 lung 44.3% | 786-0 renal 64.1% | COLO 205 colon 33% | K-562 leukemia 64.2% | MALME-3M melanoma 11.3% | SF-295 CNS 16.9% | UACC-257 melanoma 74.6% | M14 melanoma 51.6%
active: NCI-H460 lung 1.12% | A549/ATCC NSCLC 9.73% | DU-145 prostate -0.517% | MDA-MB-231 breast -26.1% | RXF 393 renal 5.3% | SF-268 CNS 7.96% | SF-539 CNS -39.9%

Cc1ccccc1NC(=O)c1sc2nc(C)c(C(=O)/C=C/c3ccccc3)cc2c1N
active: HOP-62 NSCLC 9.21% | NCI-H460 lung 0.299% | 786-0 renal -16.9% | MDA-MB-231 breast 3.85% | RXF 393 renal -26.7% | SF-539 CNS -34.4% | M14 melanoma 4.85%
inactive: NCI-H23 lung 43.3% | NCI-H226 lung 26.2% | NCI-H322M lung 55.5% | HOP-92 NSCLC 37% | NCI-H522 lung 17.9% | A549/ATCC NSCLC 14.3% | COLO 205 colon 64.1% | DU-145 prostate 10.5% | K-562 leukemia 13% | MALME-3M melanoma 59.7% | SF-268 CNS 11.8% | SF-295 CNS 14% | UACC-257 melanoma 68.5%

CN(CCn1sc(=O)n(Cc2ccccc2)c1=O)Cc1ccc2c(Cl)cc(Cl)c(O)c2n1
inactive: NCI-H23 lung 50.1% | NCI-H226 lung 61.9% | NCI-H322M lung 41% | HOP-62 NSCLC 25.2% | NCI-H460 lung 19.8% | HOP-92 NSCLC 36% | NCI-H522 lung 80.9% | A549/ATCC NSCLC 32.6% | 786-0 renal 37.6% | COLO 205 colon 93.7% | DU-145 prostate 51.6% | K-562 leukemia 13.7% | MALME-3M melanoma 63.7% | MDA-MB-231 breast 46.4% | RXF 393 renal 53.7% | SF-268 CNS 46.1% | SF-295 CNS 30.5% | SF-539 CNS 47.1% | UACC-257 melanoma 78.5% | M14 melanoma 49.4%

C#CCOc1cccc(Nc2ncnc3ccc(NC(=O)CCl)cc23)c1
active: NCI-H23 lung -66.8% | NCI-H322M lung -18.8% | HOP-62 NSCLC -35.4% | NCI-H460 lung -19.9% | HOP-92 NSCLC -76.5% | NCI-H522 lung -76.3% | A549/ATCC NSCLC -38.6% | 786-0 renal -81.9% | COLO 205 colon -64.6% | DU-145 prostate -1.66% | K-562 leukemia -13.1% | MALME-3M melanoma -76.3% | MDA-MB-231 breast -37.8% | RXF 393 renal -77.1% | SF-268 CNS -8.71% | SF-295 CNS -67.7% | SF-539 CNS -86.6% | UACC-257 melanoma -67.1% | M14 melanoma -47.8%
inactive: NCI-H226 lung 21%

COC(=O)[C@H]1CCCN1C[C@@H](O)CN1C(=O)/C(=C\c2cc(OC)c(OC)c(OC)c2)c2ccccc21
inactive: NCI-H23 lung 106% | NCI-H226 lung 96.6% | NCI-H322M lung 106% | HOP-62 NSCLC 108% | NCI-H460 lung 94.9% | HOP-92 NSCLC 105% | NCI-H522 lung 97.8% | A549/ATCC NSCLC 90.3% | 786-0 renal 101% | COLO 205 colon 121% | DU-145 prostate 99.6% | K-562 leukemia 81.4% | MALME-3M melanoma 100% | MDA-MB-231 breast 102% | RXF 393 renal 114% | SF-268 CNS 99.8% | SF-295 CNS 105% | SF-539 CNS 111% | UACC-257 melanoma 90.6% | M14 melanoma 97.3%
